Measured values taken from PubChem BioAssay (NCATS).
Records with an inconclusive call do not appear. Entries that show only a call come without a potency. Values without a mark were called inactive. Active and inactive are the calls of the source. Calls follow the shape of the dose curve; as a rule, active = well fitted cell-killing curve with a large enough effect; inconclusive = small, poorly fitted or top-dose-only effect, or effect the other way; inactive = no such curve, though single readings can be large or run the other way.

Experiment: Viability qHTS for spleen associated tyrosine kinase inhibitor (SYKi) naive MV4-11 cells (AID 1963823); also: nearly all actives have a fitted effect of over 40% in size
Conditions: MV4-11 AML viability, CellTiter-Glo luminescence, 72 h; series mostly up to 45 µM
Text: Department of Medicine, Hematology/Oncology
University Hospital Frankfurt, Germany.
Trials have shown promising clinical activity of the selective SYK inhibitor entospletinib in patients with high expressing HOXA9/MEIS1 acute leukemias. As the development of resistance mechanisms is a common problem in the use of targeted drugs, we performed a chemical library screen to identify drug sensitivities in SYK inhibitor resistant AML cells. […] Glucocorticoids are potent immunosuppressants which work in part by inhibiting the transcription of cytokine genes.
Described herein is a viability screen to look for activity in the SYK inhibitor naive cell line against four NCATS compound libraries (MIPE 5.0, NPC, NPACT, and Kinase) totaling 11372 compounds. Active hits were reacquired for confirmation and further secondary assay testing.
SEQUENCE No. (e.g., 1, 2, 3, etc.); […] (e.g., Cells, Incubation, Reagent, etc.); VALUE; DESCRIPTION.
1; Media; 2uL; white, solid-bottom Corning assay plate.
2; Compounds; 23nL; Echo acoustic dispenser.
3; Cell; 5uL; 500 cells per well.
4: Incubation; 72hr; 37 C, 5% CO2, 95% humidity.
5; Reagent; 3uL; CellTiter-Glo reagent (Promega).
6; Incubation; 10min; room temperature.
7; Detection; Luminescence; ViewLux plate reader (PerkinElmer).
NOTES (numbers refer to Sequence numbers above
1. Quantitative high-throughput screening (qHTS) of small molecule compounds was conducted on naive SYKi MV4-11 cell line.
2. Twenty-three nanoliter of small molecule compounds were added to each assay plates using the Echo acoustic dispenser (Beckman Coulter).
3. Cells were seeded into the assay plates at a final density of 500 cells in 5uL of media per well using the Multi-drop Combi dispenser.
4. Plates were covered with stainless steel gasketed lids and incubated for 72 hours at standard cell culture conditions.
5. Viability was assessed by adding 3uL of CellTiter-Glo detection reagent (Promega).
6. Plates were covered with gasket lids and incubated for 10 minutes at room temperature.
7. Luminescence was measured on a ViewLux plate reader (PerkinElmer).
Potency is read from the fitted curve at half-maximal effect.

Row | Compound | viability (% of control) | Potency
1 | CC1(C)CC[C@]2(C(=O)O[C@@H]3O[C@H](CO)[C@@H](O)[C@H](O)[C@H]3O)CC[C@]3(C)C(=CCC4[C@@]5(C)CC[C@H](O[C@@H]6O[C@H](C(=O)O)[C@@H](O)[C@H](O)[C@H]6O)C(C)(C)C5CC[C@]43C)C2C1 (stereo not given in full) | 91.3% [at 9.25 µM] | 
2 | CN(C)CCOc1ccc(-c2nc(-c3ccc4c(c3)CC/C4=N\O)c(-c3ccncc3)[nH]2)cc1 |  | 7420 nM (active)
3 | COc1ccc(CCO[C@@H]2O[C@H](CO[C@@H]3OC[C@H](O)[C@H](O)[C@H]3O)[C@@H](O)[C@H](O)[C@H]2O)cc1 |  | inactive
4 | C/C=C(\C)C(=O)OC1C(C)C2(O)C(C=C(CO)CC3(O)C(=O)C(C)=CC32)C2C(C)(C)C12OC(=O)C(C)C (stereo not given) |  | 20 nM (active)
5 | C[C@@H]1O[C@@H](O[C@@H]2[C@@H](O)[C@@H](O[C@]3(CO)O[C@H](CO)[C@@H](O)[C@@H]3OC(=O)/C=C/c3ccc(O)cc3)O[C@H](CO)[C@H]2OC(=O)/C=C/c2ccc(O)cc2)[C@H](O)[C@H](O)[C@H]1O[C@@H]1O[C@@H](C)[C@H](O[C@@H]2OC[C@](O)(CO)[C@H]2O)[C@@H](O)[C@H]1O | 90% [at 9.25 µM] | 
6 | O=C(Cc1ccc(Cl)cc1)Nc1cnccc1C(=O)O |  | inactive
7 | COc1cc(O[C@@H]2O[C@H](CO)[C@@H](O)[C@H](O)[C@H]2O)c(CCC(=O)OC[C@H]2O[C@@H](Oc3cc(OC)c(C4OC(=O)C(C)(O)C4O)cc3CCC(=O)O)[C@H](O)[C@@H](O)[C@@H]2O)cc1C1OC(=O)C(C)(O)C1O (stereo not given in full) | 77% [at 9.25 µM] | 
8 | Nc1cccc2c1CN(C1CCC(=O)NC1=O)C2=O (stereo not given) |  | 4220 nM (active)
9 | CNS(=O)(=O)Nc1nccc(Cc2c(C)c3ccc(Oc4ncccn4)cc3oc2=O)c1F |  | 417 nM (active)
10 | C[C@@]12C[C@]3(O)O[C@H](O1)[C@]1(COC(=O)c4ccccc4)[C@H]3C[C@@]12O[C@@H]1O[C@H](COC(=O)c2ccccc2)[C@@H](O)[C@H](O)[C@H]1O |  | inactive
11 | COc1ccc(-c2cc(C(O)C3CCCCN3)c3ccccc3n2)cc1 (stereo not given) |  | 525 nM (active)
12 | Nc1nccc(Oc2ccc(NC(=O)c3c[nH]cc(-c4ccc(F)cc4)c3=O)cc2F)c1Cl |  | 29.5 nM (active)
13 | CCN1CCCC1CNC(=O)c1cc(S(=O)(=O)CC)c(N)cc1OC (stereo not given) |  | inactive
14 | CC1(C)[C@@H](O[C@H]2O[C@H](C(=O)O)[C@@H](O)[C@H](O)[C@H]2O[C@@H]2O[C@H](C(=O)O)[C@@H](O)[C@H](O)[C@H]2O)CC[C@]2(C)[C@H]3C(=O)C=C4[C@@H]5C[C@@](C)(C(=O)O)CC[C@]5(C)CC[C@@]4(C)[C@]3(C)CC[C@@H]12 |  | inactive
15 | CC1CC2(O)OC(=O)C3=C2C(CCC3)[C@@]12C[C@@H](c1ccoc1)OC2=O (stereo not given in full) |  | 321 nM (active)
16 | O=C(O)/C=C/c1ccc(O)c(O[C@@H]2O[C@H](CO)[C@@H](O)[C@H](O)[C@H]2O)c1 |  | inactive
17 | O=C(CC1CC(c2ccc(F)cc2F)=NO1)N1CCOCC1 (stereo not given) |  | inactive
18 | COc1cc(O[C@@H]2O[C@H](CO[C@H]3OC[C@](O)(CO)[C@H]3O)[C@@H](O)[C@H](O)[C@H]2O)cc(OC)c1O |  | inactive
19 | CCC(C)C(=O)O[C@H]1[C@@H](O[C@H]2O[C@H](CO)[C@@H](O)[C@H](O)[C@H]2O)O[C@H](CO)[C@@H](O)[C@@H]1O (stereo not given in full) |  | inactive
20 | CCOC(=O)CCNc1cc(N2CCc3ccccc3CC2)nc(-c2cccnc2)n1 |  | inactive

Row | Compound | viability (% of control) | Potency
21 | COc1cc(N2CCOCC2)ccc1Nc1ncc(F)c(Nc2ccccc2NS(C)(=O)=O)n1 |  | 1640 nM (active)
22 | CC[C@]12C=CCN3CC[C@@]4(c5cc([C@@]6(C(=O)OC)C[C@H]7C[C@@H](C(C)(F)F)CN(Cc8c6[nH]c6ccccc86)C7)c(OC)cc5N(C)[C@H]4[C@@](O)(C(=O)OC)[C@@H]1OC(C)=O)[C@@H]32 |  | 55.5 nM (active)
23 | C[C@@H]1C[C@H]2[C@@H]3C[C@H](F)C4=CC(=O)C=C[C@]4(C)[C@@]3(F)[C@@H](O)C[C@]2(C)[C@@]1(O)C(=O)CO |  | 335 nM (active)
24 | CC(C(=O)O)c1cccc(C(=O)c2ccccc2)c1 (stereo not given) |  | inactive
25 | Nc1ncnc2ccccc12 |  | inactive
26 | Cc1cc(N2CCOCC2)ccc1Nc1nc(NC2CCCCC2)c2[nH]cnc2n1 |  | 833 nM (active)
27 | O=S(=O)(O)c1ccc(O)cc1 |  | inactive
28 | C#Cc1cccc(Nc2ncnc3cc(OCCOC)c(OCCO)cc23)c1 |  | 1480 nM (active)
29 | O=C1CC(c2ccc(Cl)cc2)CC(=O)N1 |  | inactive
30 | CCN1CCC(n2cc(CNc3cc(Cl)c4ncc(C#N)c(Nc5ccc(F)c(Cl)c5)c4c3)nn2)CC1 |  | 13000 nM (active)
31 | COc1cc(C[C@H]2COC(=O)[C@@H]2Cc2ccc(O)c(OC)c2)ccc1O |  | inactive
32 | CCCN(CCC)C(=O)C(CCC(=O)OCCCN1CCN(CCOC(=O)Cc2c(C)n(C(=O)c3ccc(Cl)cc3)c3ccc(OC)cc23)CC1)NC(=O)c1ccccc1 (stereo not given) |  | 23100 nM (active)
33 | CC(=O)N[C@@H](CC(C)C)C(=O)O |  | inactive
34 | CN(C)c1ccc(C2O[C@@H](c3ccccc3)C[C@H](c3ccccc3)O2)cc1 (stereo not given in full) |  | inactive
35 | C=C1C(=O)O[C@@H]2[C@H]3C(C)=CC[C@@]34O[C@@]4(C)CC[C@@H]12 |  | 3320 nM (active)
36 | FC(F)(F)C(F)(F)C(F)(F)C(F)(F)C(F)(F)C(F)(F)C(F)(F)C(F)(F)Br |  | inactive
37 | COc1ccc(S(=O)(=O)N[C@@H](CNc2nc(C)nc(N3CCC(c4ccc5c(n4)NCCC5)CC3)c2C)C(=O)O)cc1 |  | inactive
38 | O=C(O)c1n[nH]c2c1C[C@H]1C[C@@H]21 |  | inactive
39 | CN1CCCN(C(=O)c2cccc(-c3ccc(/C=C4/C(=O)Nc5ccc(Cl)cc54)o3)c2)CC1 |  | 417 nM (active)
40 | COc1ccc(CN2C(=O)C(=O)c3cc(S(=O)(=O)N4CCC[C@H]4COc4cccnc4)ccc32)cc1 |  | inactive
